Test results as given in PubChem BioAssay (NCATS).
Results filed as inconclusive are left out. Entries that show only a call come without a potency. A number with no mark means an inactive call. Active and inactive are the calls of the source. The call rests on the fitted dose curve; in most records, active means well fitted curve in the direction sought with a large enough effect; inconclusive means small, poorly fitted or top-dose-only effect, or another doubt; inactive means no such curve, though single readings can be large; an effect the other way counts as inactive or inconclusive.

Legend:
[1] = target: Rap guanine nucleotide exchange factor 3 (Homo sapiens) (UniProt O95398); experiment: Confirmatory qHTS for agonist of cAMP-regulated guanine nucleotide exchange factor 3 (EPAC1) (AID 1645881); further: nearly all actives have a fitted effect of over 75% in size; further: potency means the concentration at half of the fitted maximal effect;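 on activation: EPAC1 catalysed release of BODIPY-GDP from Rap1B seen as fluorescence loss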
Chain of Rap guanine nucleotide exchange factor 3 (Homo sapiens) (O95398 whole entry, looked up): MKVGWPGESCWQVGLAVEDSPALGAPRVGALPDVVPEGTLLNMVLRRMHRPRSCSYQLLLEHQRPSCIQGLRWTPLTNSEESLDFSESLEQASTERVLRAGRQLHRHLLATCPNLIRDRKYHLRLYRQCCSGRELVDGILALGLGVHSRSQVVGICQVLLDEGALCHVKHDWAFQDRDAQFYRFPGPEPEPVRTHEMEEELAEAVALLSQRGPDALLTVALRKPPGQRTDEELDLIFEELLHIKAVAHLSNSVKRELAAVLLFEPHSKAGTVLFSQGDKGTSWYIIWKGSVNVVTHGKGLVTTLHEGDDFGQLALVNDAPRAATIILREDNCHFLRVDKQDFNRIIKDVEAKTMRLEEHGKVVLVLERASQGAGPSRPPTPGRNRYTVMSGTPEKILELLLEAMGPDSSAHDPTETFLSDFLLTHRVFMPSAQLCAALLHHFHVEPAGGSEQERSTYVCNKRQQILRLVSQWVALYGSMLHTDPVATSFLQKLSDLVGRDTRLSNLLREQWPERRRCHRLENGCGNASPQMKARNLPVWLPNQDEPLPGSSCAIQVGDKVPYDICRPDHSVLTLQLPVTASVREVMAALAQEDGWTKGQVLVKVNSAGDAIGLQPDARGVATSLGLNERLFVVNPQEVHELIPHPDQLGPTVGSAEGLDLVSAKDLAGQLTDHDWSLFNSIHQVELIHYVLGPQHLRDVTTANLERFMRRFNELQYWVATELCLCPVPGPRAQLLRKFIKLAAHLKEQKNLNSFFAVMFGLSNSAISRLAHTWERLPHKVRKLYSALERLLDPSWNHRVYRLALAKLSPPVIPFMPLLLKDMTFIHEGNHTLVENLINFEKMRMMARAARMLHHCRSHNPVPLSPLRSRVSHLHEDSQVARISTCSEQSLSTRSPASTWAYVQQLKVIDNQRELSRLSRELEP

[2] = target: Rap guanine nucleotide exchange factor 4 (Homo sapiens) (UniProt Q8WZA2); experiment: Confirmatory qHTS for antagonist of cAMP-regulated guanine nucleotide exchange factor 4 (EPAC2) (AID 1645885); further: nearly all actives have a fitted effect of over 25% in size; further: potency means the concentration at half of the fitted maximal effect
Chain of Rap guanine nucleotide exchange factor 4 (Homo sapiens) (Q8WZA2 whole entry, looked up): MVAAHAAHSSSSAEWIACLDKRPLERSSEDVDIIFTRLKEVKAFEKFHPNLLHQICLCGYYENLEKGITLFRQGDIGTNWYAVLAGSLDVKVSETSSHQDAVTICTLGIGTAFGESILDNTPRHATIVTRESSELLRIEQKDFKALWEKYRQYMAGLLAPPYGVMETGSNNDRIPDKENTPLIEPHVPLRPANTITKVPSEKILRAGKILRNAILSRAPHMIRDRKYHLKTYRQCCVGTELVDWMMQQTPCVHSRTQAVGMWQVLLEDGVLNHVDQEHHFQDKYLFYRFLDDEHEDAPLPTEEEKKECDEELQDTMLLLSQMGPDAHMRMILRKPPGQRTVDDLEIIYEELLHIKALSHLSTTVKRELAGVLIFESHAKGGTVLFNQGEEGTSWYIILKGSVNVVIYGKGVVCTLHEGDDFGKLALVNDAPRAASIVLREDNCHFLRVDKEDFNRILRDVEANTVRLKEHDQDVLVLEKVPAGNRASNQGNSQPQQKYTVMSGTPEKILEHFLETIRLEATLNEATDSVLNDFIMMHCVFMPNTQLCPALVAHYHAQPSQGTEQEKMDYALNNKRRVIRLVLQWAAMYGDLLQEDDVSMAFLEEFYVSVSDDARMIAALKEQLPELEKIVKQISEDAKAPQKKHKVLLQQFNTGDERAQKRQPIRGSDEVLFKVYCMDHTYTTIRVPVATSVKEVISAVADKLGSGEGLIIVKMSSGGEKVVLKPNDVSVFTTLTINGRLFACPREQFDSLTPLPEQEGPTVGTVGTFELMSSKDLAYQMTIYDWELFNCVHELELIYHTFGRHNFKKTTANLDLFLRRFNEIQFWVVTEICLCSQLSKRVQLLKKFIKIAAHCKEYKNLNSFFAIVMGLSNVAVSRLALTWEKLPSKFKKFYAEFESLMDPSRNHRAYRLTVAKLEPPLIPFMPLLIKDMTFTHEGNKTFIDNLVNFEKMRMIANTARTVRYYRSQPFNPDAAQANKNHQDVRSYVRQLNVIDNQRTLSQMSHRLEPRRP

[3] = target: Rap guanine nucleotide exchange factor 3 (Homo sapiens) (UniProt O95398); experiment: Counterscreen qHTS for antagonist of cAMP-regulated guanine nucleotide exchange factor 3 (EPAC1) (AID 1645888);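 further: fluorescence loss as bound BODIPY-GDP is released from Rap1B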
In short: (§1)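 Rap1B-BODIPY-GDP 250 nM + GDP 50 uM; cpds 7-pt, final 9.74 nM–152 uM (activator mode) or from 7.32 nM upwards (inhibitor mode); RT; FI 480/540 nm at 5 and 30 min, then ± cAMP, reread.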

[4] = target: Rap guanine nucleotide exchange factor 3 (Homo sapiens) (UniProt O95398); experiment: Counterscreen qHTS for agonist of cAMP-regulated guanine nucleotide exchange factor 3 (EPAC1) (AID 1645889); further: nearly all actives have a fitted effect of over 40% in size; further: potency means the concentration at half of the fitted maximal effect
In short: as §1

O=C1NNC(c2ccccc2)=N/C1=C\c1ccccc1Cl
Potency [1]: inactive
Potency [2]: inactive
Potency [3]: inactive

Cc1ccc(SCC(=O)Nc2ccccc2N2CCOCC2)cc1
Potency [1]: inactive
Potency [2]: inactive
Potency [3]: inactive
Potency [4]: inactive

COc1ccc(C=C(C(C)=O)C(=O)c2ccccc2)cc1
Potency [1]: inactive
Potency [3]: inactive

O=C(O)c1cccc(Cn2c(Cl)c(/C=N/NC(=O)c3cc4ccccc4cc3O)sc2=O)c1
Potency [1]: inactive
Potency [3]: inactive

Cc1ccc(C2CC2/C(=N/O)c2ccc(F)cc2)cc1 (stereo not given)
Potency [1]: inactive
Potency [2]: 37.9 µM (active)
Potency [4]: inactive

COc1ccc(/C=C2\SC(=S)N(CCC(=O)N3CCCCC3CCO)C2=O)cc1 (stereo not given)
Potency [1]: inactive
Potency [2]: inactive
Potency [3]: inactive
Potency [4]: inactive

Cc1nc2c(C(=O)NCc3ccccc3Cl)c[nH]n2c(=O)c1Cc1cccc(Cl)c1
Potency [1]: inactive
Potency [2]: inactive
Potency [3]: inactive
Potency [4]: inactive

Cc1cccc2sc(N(Cc3cccnc3)C(=O)c3cccs3)nc12
Potency [1]: inactive
Potency [2]: inactive
Potency [3]: inactive
Potency [4]: 25.1 µM (active)

Cc1ccc(CNC(=O)c2cccc3c2C(=O)c2ccc(N4CCCCC4)cc2S3(=O)=O)cc1
Potency [1]: 11.2 µM (active)
Potency [2]: inactive
activity change, negative = inhibition [3]: -7.83% [at 30.8 µM]
Potency [4]: 11.2 µM (active)

CC1=CC(C)(C)N2C(=O)C(=Nc3ccc(O)cc3)c3cccc1c32
Potency [1]: inactive
Potency [2]: inactive
Potency [3]: inactive
Potency [4]: inactive

CC(C)(C)c1cc(NCCCn2ccnc2)n2ncc(-c3ccccc3)c2n1
Potency [1]: inactive
Potency [2]: inactive
Potency [4]: inactive

Cc1ccc2c(c1)N(Cc1cccc(Cl)c1)C(=O)c1cccnc1O2
Potency [1]: inactive
Potency [2]: 47.8 µM (active)
Potency [3]: inactive

CC(=O)Nc1ccc(S(=O)(=O)N2CCN(c3cc(C)ccc3C)CC2)cc1
Potency [1]: inactive
Potency [3]: inactive

COc1ccc(CCNC(=O)CCCn2c(SCC(N)=O)nc3cc4c(cc3c2=O)OCO4)cc1OC
Potency [1]: inactive
outcome [2]: inactive [at 12.7 µM]
Potency [3]: inactive

Cc1cc(N(CCO)Cc2ccccc2)n2nc(-c3ccc(C(C)(C)C)cc3)nc2n1
Potency [1]: inactive
Potency [2]: inactive
Potency [3]: inactive
Potency [4]: inactive

Cc1nc(N)sc1-c1csc(Nc2ncccn2)n1
Potency [1]: inactive
Potency [2]: inactive
Potency [3]: inactive
Potency [4]: inactive

COc1ccc(OC)c(NC(=O)CSc2ncnc3sc(C)cc23)c1
Potency [1]: inactive
Potency [2]: inactive
Potency [3]: inactive
Potency [4]: inactive

COC(=O)NCc1c(C)nn(-c2ccccc2)c1-n1cccc1
Potency [1]: inactive
Potency [2]: inactive
Potency [3]: inactive
Potency [4]: inactive

Nc1nc(CSc2ccc(Cl)cc2)nc(N2CCCCC2)n1
Potency [1]: inactive
Potency [2]: inactive
Potency [3]: inactive

O=C1OC(Cc2ccccc2)(c2ccccc2)c2ccccc21 (stereo not given)
Potency [1]: inactive
Potency [2]: inactive
Potency [3]: inactive
Potency [4]: inactive

CCCN1C(=O)c2[nH]nc(-c3ccc(F)cc3)c2C1c1ccc(O)c(OCC)c1 (stereo not given)
Potency [1]: inactive
Potency [2]: inactive
Potency [3]: inactive
Potency [4]: inactive

C#Cc1ccc([C@H]2C=C(C(=O)NCc3ccccc3)O[C@@H](OCC)[C@@H]2CCCO)cc1
Potency [1]: inactive
Potency [2]: 37.9 µM (active)
Potency [3]: inactive

O=C(O)c1ccc(NS(=O)(=O)c2ccc3c(c2)C2C=CCC2C(c2ccccc2F)N3)cc1 (stereo not given)
Potency [1]: inactive
Potency [2]: 75.7 µM (active)
Potency [3]: inactive
Potency [4]: 44.7 µM (active)

CC1=Nc2ccccc2/C1=C/c1sc(=N)n(-c2nccs2)c1O
Potency [1]: inactive
Potency [2]: inactive
Potency [3]: inactive
Potency [4]: 56.2 µM (active)

COC(=O)c1ccc2nc(-c3ccc(C)cc3)c(Cc3ccsc3)n2c1
Potency [1]: inactive
activity change, negative = inhibition [3]: 1.91% [at 30.8 µM]
activation [4]: 9.45% [at 30.8 µM]

COc1ccccc1CNC(=O)C1(C)CCN1Cc1ccc2ccccc2c1 (stereo not given)
Potency [1]: inactive
Potency [3]: inactive

CN(CC(=O)Nc1cccc(F)c1)C(=O)/C=C/c1cc(Br)ccc1OC(F)F
Potency [1]: inactive
Potency [3]: inactive

CN(Nc1cccc(Cl)c1)c1cccc(Cl)c1
Potency [1]: inactive
Potency [3]: inactive

CCOc1ccc(C2C3=C(CCCC3=O)Nc3ccc4ncccc4c32)cc1 (stereo not given)
Potency [1]: inactive
activity change, negative = inhibition [3]: -12.5% [at 30.8 µM]

CCC(=O)N(CCC(c1ccc(C)cc1)c1ccco1)Cc1ccco1 (stereo not given)
Potency [1]: inactive
activity change, negative = inhibition [3]: -11.4% [at 30.8 µM]
activation [4]: 19.5% [at 30.8 µM]

CCC(C(=O)c1ccc2ncccc2c1)c1ccccc1 (stereo not given)
Potency [1]: inactive
Potency [3]: inactive
Potency [4]: inactive

O=C(Cc1c(F)cccc1Cl)Nc1ccc(S(=O)(=O)Nc2nccs2)cc1
Potency [1]: inactive
activity change, negative = inhibition [3]: 4.41% [at 30.8 µM]

Cc1cccc(Oc2ccccc2NC(=O)C2=COCCO2)c1
Potency [1]: inactive
Potency [3]: inactive

COc1ccc(C(=O)Oc2ccc(/C=N/Nc3ccc(Cl)c(C(=O)O)c3)cc2OC)cc1
Potency [1]: inactive
Potency [3]: inactive

O=C(COc1ccc(F)cc1Br)NCC1COc2ccccc2O1 (stereo not given)
Potency [1]: inactive
Potency [3]: inactive
Potency [4]: inactive

CCOC(=O)C1=C(C)N(C)C(C)=C(C(=O)OCC)C1c1ccc(Cl)cc1
Potency [1]: inactive
Potency [3]: inactive
Potency [4]: inactive

Cc1nc([N+](=O)[O-])c(Br)n1Cc1ccc(Cl)c(Cl)c1
Potency [1]: inactive
Potency [3]: inactive

COC(=O)CN(c1nc(C)c(Br)c(OC)n1)S(=O)(=O)c1ccccc1
Potency [1]: inactive
Potency [3]: inactive

CCN(Cc1cc(=O)oc2cc(C)ccc12)c1ccccc1
Potency [1]: inactive
Potency [3]: inactive

Cc1ccc2sc(N(CCCN(C)C)C(=O)c3nc4ccccc4s3)nc2c1C
Potency [1]: inactive
Potency [3]: inactive

COC(=O)C1=CN(c2c(C)cc(C)cc2C)C(N)=C(C#N)C1c1ccccc1 (stereo not given)
Potency [1]: inactive
Potency [3]: inactive

CCC(CC)C(=O)Nc1nc(-c2ccc3c(c2)CCN3C(=O)C2CC2)c(C)s1
Potency [1]: inactive
activity change, negative = inhibition [3]: -24% [at 30.8 µM]
activation [4]: 26.5% [at 30.8 µM]

C/C(=N\N(Cc1ccccc1)c1ccccc1)c1cccnc1
Potency [1]: inactive
Potency [3]: inactive

CCC(=O)N(CCC(Cc1ccccc1)c1ccco1)Cc1ccco1 (stereo not given)
Potency [1]: inactive
Potency [3]: inactive
Potency [4]: inactive

S=C(Nc1ccc2nsnc2c1)N1CCCCC1
Potency [1]: inactive
Potency [3]: inactive

COc1ccccc1C1CC(=O)Oc2cc(C)c(Br)c(C)c21 (stereo not given)
Potency [1]: inactive
Potency [3]: inactive

O=C(Nc1ccc(F)cc1)c1cccc(N2C(=O)C3C4C=CC(C5CC45)C3C2=O)c1 (stereo not given)
Potency [1]: inactive
Potency [3]: inactive

Cc1ccc2c(c1)OC(=O)CC2c1ccccc1 (stereo not given)
Potency [1]: inactive
Potency [3]: inactive

O=C1Nc2ccccc2/C1=N\N=C\c1ccc(O)c(O)c1
Potency [1]: inactive
Potency [3]: inactive

COC(=O)c1ccc2nc(-c3ccc(Cl)cc3)c(Cc3ccsc3)n2c1
Potency [1]: inactive
Potency [3]: inactive
Potency [4]: inactive

COC(=O)c1ccc2nc(-c3ccc(Cl)cc3)c(Cc3ccccc3OC)n2c1
Potency [1]: inactive
Potency [3]: inactive
Potency [4]: inactive

COC(=O)c1ccc2nc(C3CCCCC3)c(Cc3ccccc3C(F)(F)F)n2c1
Potency [1]: inactive
Potency [3]: inactive
Potency [4]: inactive

O=C(/C=C/c1ccco1)Oc1cc(Br)cc(/C=N/NC(=O)c2ccccc2O)c1
Potency [1]: inactive
Potency [3]: inactive

N#Cc1c(N)c(C#N)c(-c2ccc(O)cc2)c2c1CCCC2
Potency [1]: inactive
Potency [3]: inactive

Cc1ccc2nc(-c3ccccc3)c(Cc3cccc(Cl)c3)n2c1
Potency [1]: inactive
Potency [3]: inactive

CCc1nnc(NS(=O)(=O)c2ccc(NC(=O)C(c3ccccc3)c3ccccc3)cc2)s1
Potency [1]: inactive
Potency [3]: inactive

O=C1N(c2ccc(Cl)cc2)C(c2ccccc2)N2CCCN12 (stereo not given)
Potency [1]: inactive
Potency [3]: inactive

COc1ccc(NC(=O)c2cc(-c3cc(Cl)ccc3C)n[nH]2)cn1
Potency [1]: inactive
Potency [3]: inactive

Clc1ccc(CSc2nnc(-c3ccccn3)n2Cc2ccco2)cc1Cl
Potency [1]: inactive
Potency [3]: inactive

COC(=O)c1ccc2nc(-c3cccc(Br)c3)c(Cc3ccccc3)n2c1
Potency [1]: inactive
Potency [3]: inactive

Cn1ccc2c(-c3ccc(C(C)(C)C)cc3)cc3c(c21)C1CCC3O1 (stereo not given)
Potency [1]: inactive
Potency [3]: inactive
Potency [4]: inactive

Cc1nc(Nc2ccc(Br)cc2Br)c([N+](=O)[O-])c(=O)[nH]1
Potency [1]: inactive
Potency [3]: inactive

CC(=O)NC(c1cccc(F)c1)c1nc(/C=C/c2ccccc2)cs1 (stereo not given)
Potency [1]: inactive
Potency [3]: inactive

COc1ccc(NS(=O)(=O)c2ccc(S(=O)(=O)N3CCCC3)cc2)cc1
Potency [1]: inactive
activity change, negative = inhibition [3]: -8.86% [at 30.8 µM]
activation [4]: 24.5% [at 30.8 µM]

O=C1Nc2ccccc2N=C(c2ccccc2)c2ccccc21
Potency [1]: inactive
activation [4]: 39.2% [at 30.8 µM]

COc1ccc(C(=O)c2oc3ccc(OC)cc3c2N)cc1
Potency [1]: inactive
Potency [3]: inactive
Potency [4]: inactive
